Targets with a hit are over-represented here; the source holds about 8,800 in all. About 0.5% of all pairs of compound and target were hits. Unmarked numbers belong to inactive results.
Assays:
Experiment in all cases: log2 fold change, soluble protein after heating vs DMSO (PISA); higher = thermal stabilisation; K562 lysate, 10 uM; active = over 0.2 and 3.5 SD of the protein, either way, in both replicates (recomputed)
nilotinib = compound: Cc1cn(-c2cc(NC(=O)c3ccc(C)c(Nc4nccc(-c5cccnc5)n4)c3)cc(C(F)(F)F)c2)cn1 [nilotinib]
Procedure, shortened: (§1)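 Values give the log-two fold change in thermal stability against solvent controls, from duplicates. Crude K562 extract at 1 mg/mL protein, made by dounce homogenisation in PBS pH 7.4 with 1 mM MgCl2, was treated with 10 μM compound for 30 min. After 3 min heating across 48°C-58°C, aliquots were pooled, adjusted to 0.5% NP-40 at 4°C and centrifuged at 21,000xg for 90 min. The supernatant was measured by TMTpro 16plex LC-MS/MS with channel sums equalised.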

[1] = compound: Cc1nc(Nc2n[nH]c3c2CN(C(=O)N[C@H](CN(C)C)c2ccccc2)C3(C)C)c2sccc2n1
Procedure, shortened: as §1

dasatinib = compound: Cc1nc(Nc2ncc(C(=O)Nc3c(C)cccc3Cl)s2)cc(N2CCN(CCO)CC2)n1 [dasatinib]
Procedure, shortened: as §1

[2] = compound: Cc1ncc(-c2ccnc(Nc3ccc(S(C)(=O)=O)cc3)n2)n1C(C)C
Procedure, shortened: as §1

[3] = compound: Cn1cc(-c2ccc3c(c2)CCN3C(=O)Cc2cccc(C(F)(F)F)c2)c2c(N)ncnc21
Procedure, shortened: as §1

quisinostat = compound: Cn1cc(CNCC2CCN(c3ncc(C(=O)NO)cn3)CC2)c2ccccc21 [quisinostat]
Procedure, shortened: as §1

tipifarnib = compound: Cn1cncc1[C@@](N)(c1ccc(Cl)cc1)c1ccc2c(c1)c(-c1cccc(Cl)c1)cc(=O)n2C [tipifarnib]
Procedure, shortened: as §1

[4] = compound: NC(=O)Nc1cc(-c2cccc(F)c2)sc1C(=O)N[C@H]1CCCNC1
Procedure, shortened: as §1

[5] = compound: NC(=O)c1cnc(N[C@@H]2CCCC[C@@H]2N)nc1Nc1cccc(-n2nccn2)c1
Procedure, shortened: as §1

[6] = compound: NC1(c2ccc(-c3nc4ccn5c(=O)[nH]nc5c4cc3-c3ccccc3)cc2)CCC1
Procedure, shortened: as §1

[7] = compound: NCC(=O)Nc1ccc(-n2nc(C(F)(F)F)cc2-c2ccc3c(ccc4ccccc43)c2)cc1
Procedure, shortened: as §1

vorinostat = compound: O=C(CCCCCCC(=O)Nc1ccccc1)NO [vorinostat]
Procedure, shortened: as §1

silmitasertib = compound: O=C(O)c1ccc2c(c1)nc(Nc1cccc(Cl)c1)c1ccncc12 [silmitasertib]
Procedure, shortened: as §1

[8] = compound: O=C1NC(=O)C(c2cnc3ccccn23)=C1c1cn2c3c(cc(F)cc13)CN(C(=O)N1CCCCC1)CC2
Procedure, shortened: as §1

entospletinib = compound: c1cn2cc(-c3ccc4cn[nH]c4c3)nc(Nc3ccc(N4CCOCC4)cc3)c2n1 [entospletinib]
Procedure, shortened: as §1

Sequence of UniProt Q9Y315 (Q9Y315 whole entry, looked up): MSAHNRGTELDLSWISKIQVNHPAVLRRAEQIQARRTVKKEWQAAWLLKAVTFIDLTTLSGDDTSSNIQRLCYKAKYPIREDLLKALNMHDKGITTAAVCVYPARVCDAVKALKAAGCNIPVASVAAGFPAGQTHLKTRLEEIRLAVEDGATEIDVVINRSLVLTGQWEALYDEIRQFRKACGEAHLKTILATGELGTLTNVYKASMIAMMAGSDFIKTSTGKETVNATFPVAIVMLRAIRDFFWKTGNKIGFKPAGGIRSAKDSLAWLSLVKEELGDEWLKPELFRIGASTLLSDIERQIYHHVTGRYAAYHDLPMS
Sequence of UniProt O75153 (O75153 whole entry, looked up): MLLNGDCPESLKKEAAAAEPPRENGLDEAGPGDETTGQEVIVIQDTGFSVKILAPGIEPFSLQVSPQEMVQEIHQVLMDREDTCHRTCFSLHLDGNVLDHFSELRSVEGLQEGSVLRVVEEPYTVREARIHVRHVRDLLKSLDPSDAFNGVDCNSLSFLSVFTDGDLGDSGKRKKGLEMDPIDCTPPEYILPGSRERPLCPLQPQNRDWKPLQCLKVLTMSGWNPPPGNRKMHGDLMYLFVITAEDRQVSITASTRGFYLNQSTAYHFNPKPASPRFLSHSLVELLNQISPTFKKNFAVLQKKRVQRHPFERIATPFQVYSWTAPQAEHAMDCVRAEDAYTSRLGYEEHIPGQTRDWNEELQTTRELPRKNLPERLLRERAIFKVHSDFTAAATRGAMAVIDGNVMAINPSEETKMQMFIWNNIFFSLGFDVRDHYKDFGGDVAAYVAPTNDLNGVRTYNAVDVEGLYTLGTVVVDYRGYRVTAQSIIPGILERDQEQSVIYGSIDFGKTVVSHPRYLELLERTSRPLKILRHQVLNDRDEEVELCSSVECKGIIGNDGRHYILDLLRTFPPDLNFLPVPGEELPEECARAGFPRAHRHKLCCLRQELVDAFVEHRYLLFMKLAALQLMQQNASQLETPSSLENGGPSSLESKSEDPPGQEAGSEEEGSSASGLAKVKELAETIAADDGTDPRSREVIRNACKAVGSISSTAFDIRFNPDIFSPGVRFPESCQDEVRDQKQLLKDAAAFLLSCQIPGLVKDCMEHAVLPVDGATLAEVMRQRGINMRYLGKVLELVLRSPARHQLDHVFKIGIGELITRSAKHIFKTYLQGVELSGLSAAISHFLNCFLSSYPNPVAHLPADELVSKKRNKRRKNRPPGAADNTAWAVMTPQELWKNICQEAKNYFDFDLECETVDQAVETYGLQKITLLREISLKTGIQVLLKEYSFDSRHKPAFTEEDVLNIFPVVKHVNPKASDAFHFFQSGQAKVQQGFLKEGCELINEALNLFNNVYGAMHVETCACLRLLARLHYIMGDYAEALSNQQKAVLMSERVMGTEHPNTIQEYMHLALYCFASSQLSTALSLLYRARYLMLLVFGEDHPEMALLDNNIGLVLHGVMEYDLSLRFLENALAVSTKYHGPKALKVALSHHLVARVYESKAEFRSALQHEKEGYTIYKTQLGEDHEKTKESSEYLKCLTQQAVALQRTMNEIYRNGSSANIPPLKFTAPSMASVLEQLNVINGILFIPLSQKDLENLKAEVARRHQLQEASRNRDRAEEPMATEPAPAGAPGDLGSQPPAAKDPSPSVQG
Sequence of UniProt P06732 (P06732 whole entry, looked up): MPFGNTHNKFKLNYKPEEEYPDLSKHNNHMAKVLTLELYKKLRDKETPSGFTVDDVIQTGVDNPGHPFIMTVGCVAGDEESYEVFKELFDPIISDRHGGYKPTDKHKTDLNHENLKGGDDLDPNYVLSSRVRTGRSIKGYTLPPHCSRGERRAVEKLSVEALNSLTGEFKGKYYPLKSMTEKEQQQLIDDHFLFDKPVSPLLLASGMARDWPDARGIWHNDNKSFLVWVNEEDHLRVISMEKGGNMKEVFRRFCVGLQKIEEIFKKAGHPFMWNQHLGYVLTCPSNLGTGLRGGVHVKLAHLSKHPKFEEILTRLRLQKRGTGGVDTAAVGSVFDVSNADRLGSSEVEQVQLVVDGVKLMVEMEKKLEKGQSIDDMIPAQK
Sequence of UniProt P21964 (P21964 whole entry, looked up): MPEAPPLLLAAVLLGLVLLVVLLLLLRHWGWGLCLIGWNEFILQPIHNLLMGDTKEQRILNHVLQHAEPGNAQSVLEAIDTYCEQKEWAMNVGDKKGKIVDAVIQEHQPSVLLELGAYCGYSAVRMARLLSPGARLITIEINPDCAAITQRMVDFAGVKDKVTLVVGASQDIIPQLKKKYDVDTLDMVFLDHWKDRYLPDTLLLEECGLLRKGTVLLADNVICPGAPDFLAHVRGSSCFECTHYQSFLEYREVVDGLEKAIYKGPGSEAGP
Sequence of UniProt P00374 (P00374 whole entry, looked up): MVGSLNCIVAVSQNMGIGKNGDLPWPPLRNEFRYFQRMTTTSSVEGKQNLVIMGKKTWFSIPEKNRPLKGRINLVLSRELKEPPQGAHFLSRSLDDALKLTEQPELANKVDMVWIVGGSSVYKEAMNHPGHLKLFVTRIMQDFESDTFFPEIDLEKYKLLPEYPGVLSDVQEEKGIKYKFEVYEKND
Sequence of UniProt P61923 (P61923 whole entry, looked up): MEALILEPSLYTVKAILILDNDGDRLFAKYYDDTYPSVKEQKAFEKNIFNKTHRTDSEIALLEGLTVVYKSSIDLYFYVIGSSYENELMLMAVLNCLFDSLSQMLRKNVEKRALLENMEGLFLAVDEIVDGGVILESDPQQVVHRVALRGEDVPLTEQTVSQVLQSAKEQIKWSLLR
Sequence of UniProt Q7Z401 (Q7Z401 whole entry, looked up): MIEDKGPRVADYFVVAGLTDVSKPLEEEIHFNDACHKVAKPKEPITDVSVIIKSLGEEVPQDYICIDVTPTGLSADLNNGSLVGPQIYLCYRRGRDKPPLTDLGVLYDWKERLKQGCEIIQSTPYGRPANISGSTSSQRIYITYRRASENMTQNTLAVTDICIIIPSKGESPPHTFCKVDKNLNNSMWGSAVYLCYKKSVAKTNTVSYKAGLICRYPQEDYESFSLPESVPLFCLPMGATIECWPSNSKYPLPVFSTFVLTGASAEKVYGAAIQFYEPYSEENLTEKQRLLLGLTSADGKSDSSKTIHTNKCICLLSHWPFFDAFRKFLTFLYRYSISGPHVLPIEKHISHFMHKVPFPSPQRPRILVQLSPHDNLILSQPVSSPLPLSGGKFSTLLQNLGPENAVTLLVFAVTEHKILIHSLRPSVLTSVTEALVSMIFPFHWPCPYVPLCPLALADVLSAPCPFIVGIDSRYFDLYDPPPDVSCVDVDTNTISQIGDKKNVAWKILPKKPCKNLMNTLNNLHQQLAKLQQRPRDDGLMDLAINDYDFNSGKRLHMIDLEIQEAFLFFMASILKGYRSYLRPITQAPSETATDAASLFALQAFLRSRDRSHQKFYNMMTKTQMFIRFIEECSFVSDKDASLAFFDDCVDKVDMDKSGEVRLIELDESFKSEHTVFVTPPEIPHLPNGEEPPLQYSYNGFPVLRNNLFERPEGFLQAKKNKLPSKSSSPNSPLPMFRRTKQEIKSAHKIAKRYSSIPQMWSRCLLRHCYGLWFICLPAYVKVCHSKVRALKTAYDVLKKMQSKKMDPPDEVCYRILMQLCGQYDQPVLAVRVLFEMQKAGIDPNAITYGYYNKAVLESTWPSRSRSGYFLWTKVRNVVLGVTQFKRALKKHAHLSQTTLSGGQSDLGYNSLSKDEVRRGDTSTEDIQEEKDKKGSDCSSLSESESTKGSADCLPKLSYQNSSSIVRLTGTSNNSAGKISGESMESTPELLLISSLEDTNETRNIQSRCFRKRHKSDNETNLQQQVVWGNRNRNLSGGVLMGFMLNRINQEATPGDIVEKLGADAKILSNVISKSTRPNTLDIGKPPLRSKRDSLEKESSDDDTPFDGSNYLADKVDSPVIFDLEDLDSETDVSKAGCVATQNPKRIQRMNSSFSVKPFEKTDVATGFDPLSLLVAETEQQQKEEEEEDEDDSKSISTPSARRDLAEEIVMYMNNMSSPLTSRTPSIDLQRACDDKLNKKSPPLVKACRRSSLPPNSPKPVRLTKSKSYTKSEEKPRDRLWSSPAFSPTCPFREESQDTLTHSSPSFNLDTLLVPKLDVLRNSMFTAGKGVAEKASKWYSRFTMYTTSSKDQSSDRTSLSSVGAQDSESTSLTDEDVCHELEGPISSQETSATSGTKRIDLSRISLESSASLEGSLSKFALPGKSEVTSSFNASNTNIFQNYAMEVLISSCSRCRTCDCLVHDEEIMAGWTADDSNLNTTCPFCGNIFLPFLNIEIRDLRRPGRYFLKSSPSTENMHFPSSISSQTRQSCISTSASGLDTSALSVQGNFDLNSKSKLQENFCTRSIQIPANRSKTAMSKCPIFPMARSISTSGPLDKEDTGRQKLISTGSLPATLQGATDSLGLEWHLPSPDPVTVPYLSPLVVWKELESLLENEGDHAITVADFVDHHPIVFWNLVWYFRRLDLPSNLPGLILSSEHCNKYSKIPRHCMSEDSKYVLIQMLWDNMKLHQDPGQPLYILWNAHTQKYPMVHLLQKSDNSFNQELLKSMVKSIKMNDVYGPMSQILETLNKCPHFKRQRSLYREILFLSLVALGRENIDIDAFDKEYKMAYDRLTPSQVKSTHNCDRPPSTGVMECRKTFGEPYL
Sequence of UniProt Q92466 (Q92466 whole entry, looked up): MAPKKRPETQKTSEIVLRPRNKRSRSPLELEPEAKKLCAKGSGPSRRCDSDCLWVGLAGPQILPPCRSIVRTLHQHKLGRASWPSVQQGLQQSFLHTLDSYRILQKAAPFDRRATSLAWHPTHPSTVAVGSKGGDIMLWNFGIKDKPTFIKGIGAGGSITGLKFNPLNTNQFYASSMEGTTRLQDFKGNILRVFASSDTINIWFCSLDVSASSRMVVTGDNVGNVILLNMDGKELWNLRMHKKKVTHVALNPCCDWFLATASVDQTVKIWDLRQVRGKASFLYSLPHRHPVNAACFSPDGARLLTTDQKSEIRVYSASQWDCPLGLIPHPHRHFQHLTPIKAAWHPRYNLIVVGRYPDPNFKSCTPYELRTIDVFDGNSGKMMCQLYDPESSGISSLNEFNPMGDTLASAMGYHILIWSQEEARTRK
Sequence of UniProt P61024 (P61024 whole entry, looked up): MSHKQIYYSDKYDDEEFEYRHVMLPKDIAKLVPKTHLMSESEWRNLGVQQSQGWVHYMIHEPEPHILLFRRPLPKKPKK

Target	log2 fold change (nilotinib)	log2 fold change [1]	log2 fold change (dasatinib)	log2 fold change [2]	log2 fold change [3]	log2 fold change (quisinostat)	log2 fold change (tipifarnib)	log2 fold change [4]	log2 fold change [5]	log2 fold change [6]	log2 fold change [7]	log2 fold change (vorinostat)	log2 fold change (silmitasertib)	log2 fold change [8]	log2 fold change (entospletinib)
CYCS (UniProt P99999)	0.014	-0.038	0.001	0.008	-0.037	0.035	0.015	-0.003	-0.015	0.022	0.017	0.114	-0.004	0.033	0.011
DCUN1D4 isoform 3 (UniProt Q92564)	0.023	-0.007	-0.062	-0.009	-0.046	0.066	0.017	-0.019	-0.036	-0.043	0.066	0.128	-0.031	-0.121	-0.096
CIP2A (UniProt Q8TCG1)	-0.006	0.02	-0.107	0.024	0.054	-0.123	0.01	0.019	0.032	-0.014	0.043	-0.608 (active)	0.055	0.011	0.008
COG7 (UniProt P83436)	0.02	0.007	-0.089	0.011	0.024	0	-0.001	0.033	-0.019	0.001	-0.013	-0.287 (active)	0.06	0.034	0.033
DENND4A isoform 2 (UniProt Q7Z401)	-0.02	-0.002	-0.008	0.023	0.008	-0.083	-0.017	0.058	0.042	0.008	0.046	-0.379 (active)	0.043	-0.02	-0.013
DHFR (UniProt P00374)	0.023	-0.041	-0.091	0.019	0.073	-0.009	-0.012	0.039	-0.129	-0.04	-0.045	-0.214	0.133	0	0.002
DNAH10 (UniProt Q8IVF4)	0.017	0.014	-0.026	-0.024	-0.026	-0.251	0.025	0.012	-0.017	-0.072	0.103	0.065	0	0.069	0.065
DDB2 (UniProt Q92466)	-0.027	-0.024	-0.033	-0.044	0.02	0.028	0.026	0.021	0.006	-0.003	0.054	0.048	-0.022	-0.002	0.019
CTPS1 (UniProt P17812)	0.009	-0.005	-0.058	0.011	0.026	-0.019	-0.015	0.028	0.002	-0.004	-0.007	0.565 (active)	0.028	-0.008	-0.005
COPZ1 isoform 4 (UniProt P61923)	0.012	0	0.015	0.088	0.023	0.289	0.002	-0.029	-0.103	0.037	-0.068	0.188	-0.032	0.163	-0.025
COMT (UniProt P21964)	-0.007	-0.029	-0.02	-0.018	0.02	-0.08	0.013	0.028	0.005	0.009	-0.106	-0.294 (active)	0.04	0.007	0.015
COL6A5 (UniProt A8TX70)	0.134	0.009	-0.11	-0.185	-0.038	-0.377	-0.236	0.017	0.051	-0.014	0.281	0.011	-0.003	0.022	0.009
DNAJC5 (UniProt Q9H3Z4)	-0.136	-0.043	-0.002	0.008	-0.029	-0.05	0.043	-0.045	0.062	0.024	0.02	0.101	-0.071	-0.03	0.019
CKS1B (UniProt P61024)	-0.03	0.04	0.065	-0.066	0.011	0.069	0.106	-0.051	0	0.11	-0.059	0.115	-0.004	-0.076	-0.021
DERA (UniProt Q9Y315)	0.037	-0.027	0.057	0.006	-0.017	-0.008	0.08	-0.017	-0.021	0	-0.015	0.063	-0.003	0.018	0
CKM (UniProt P06732)	0.033	0	-0.056	0.062	-0.093	-0.175	-0.072	0.068	-0.025	0.007	0.003	-0.053	-0.025	-0.014	-0.026
CLUH (UniProt O75153)	0.009	0.075	-0.025	-0.007	0.002	-0.043	0.007	0.039	-0.006	0.004	-0.011	0.404 (active)	0.071	0.033	0.01
COG3 (UniProt Q96JB2)	-0.02	-0.023	-0.13	-0.002	0.023	-0.097	0.022	0.044	0.024	-0.083	0.011	-0.314 (active)	0.123	0.06	-0.017
CSTB (UniProt P04080)	0.057	0.009	-0.017	0.079	-0.022	-0.206	-0.008	-0.004	-0.055	-0.005	-0.097	0.125	-0.045	0.022	-0.007

From the supplement of paper PMC10849652
